Results filed as inconclusive are left out. Calls of active or inactive are those of the source. Rule for the calls: active = hit-call score of the fitted dose curve at least 0.9, where 1 is the maximum; inconclusive = response in the unintended direction; inactive = score below 0.9.
Experiments:
[1] = target: bovine Estrogen Receptor (ER), ESR1 (gene 407238) (UniProt P49884); assay: NVS_NR_bER: NovaScreen (NVS) Nuclear Receptor Binding Assay for bovine Estrogen Receptor (ER) (AID 2283345);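 note: actives lower the bound radioligand count which means they displace the ER ligand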
Method in brief: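 Cell-free radioligand binding with receptor from bovine uterine membranes, read by scintillation counting 18 h after dosing. Loss of specific binding was scored against DMSO; primary screen at 25 uM in duplicate, actives then run as concentration series.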

[2] = target: Estrogen receptor (Homo sapiens) (UniProt P03372); assay: NVS_NR_hER: NovaScreen (NVS) Nuclear Receptor Binding Assay for human Estrogen Receptor (ER) (AID 2283348)
Method in brief: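 Cell-free MCF7-derived ER preparation, specific radioligand displaced by test compound, read by scintillation counting 18 h post-dosing. Duplicate single-point 25 uM screen, then concentration-response confirmation; DMSO baseline.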

[3] = target: Estrogen receptor (Homo sapiens) (UniProt P03372); assay: OT_ER_ERaERa_1440: Odyssey Thera (OT) 24-hour HEK293T Protein-Complementation Assay for Estrogen Receptor-alpha/-alpha Homodimer (AID 2283349);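 note: hits raise fluorescence above DMSO for agonists and antagonists alike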
Method in brief: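 HEK293T, stable ERα LBD (aa 310-547) homodimer PCA; 24 h compound exposure; mean fluorescence intensity (nuclear for agonists, nuclear plus cytoplasmic for antagonists) vs vehicle; positive fitting direction, DMSO baseline.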

[4] = target: Estrogen receptor (Homo sapiens) (UniProt P03372); assay: OT_ER_ERaERa_0480: Odyssey Thera (OT) 8-hour HEK293T Protein-Complementation Assay for Estrogen Receptor-alpha/-alpha Homodimer (AID 2283351);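 note: rise in fluorescence from reassembled reporter fragments on ERα LBD homodimer in nucleus or whole cell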
Method in brief: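 HEK293T cells stably expressing a PCA pair of ER alpha LBD (residues 310-547) were dosed for 8 hours. The gain in fluorescence intensity, nuclear for agonists and whole-cell for antagonists, was measured by laser scanning cytometry against DMSO vehicle.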

[5] = target: T1, Estrogen receptor (Homo sapiens) + Estrogen receptor beta (Homo sapiens) (UniProt P03372+Q92731); assay: OT_ER_ERaERb_0480: Odyssey Thera (OT) 8-hour HEK293T Protein-Complementation Assay for Estrogen Receptor-alpha/-beta Heterodimer (AID 2283352)
Method in brief: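 HEK293T protein-fragment complementation assay of ER-alpha/ER-beta LBD heterodimerisation, read 8 h after dosing. Mean nuclear/cytoplasmic fluorescence intensity measured by laser scanning cytometry; gain of signal fitted relative to DMSO.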

[6] = target: T1, Estrogen receptor (Homo sapiens) + Estrogen receptor beta (Homo sapiens); assay: OT_ER_ERaERb_1440: Odyssey Thera (OT) 24-hour HEK293T Protein-Complementation Assay for Estrogen Receptor-alpha/-beta Homodimer (AID 2283356);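 note: heteromer of ER alpha and ER beta binding domains; hits raise reporter fluorescence and both agonists and antagonists give an increase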
Method in brief: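 HEK293T stably expressing a PCA of ER alpha LBD (aa 310-547) and ER beta LBD (aa 263-489). After 24 h compound exposure, mean fluorescence intensity in nucleus (agonists) or nucleus and cytoplasm (antagonists) measured by laser scanning cytometry versus vehicle.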

[7] = target: Estrogen receptor beta (Homo sapiens) (UniProt Q92731); assay: OT_ER_ERbERb_0480: Odyssey Thera (OT) 8-hour HEK293T Protein-Complementation Assay for Estrogen Receptor-beta/-beta Homodimer (AID 2283357);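 note: active means signal gain over DMSO baseline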
Method in brief: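 ER-beta LBD homodimer PCA stably expressed in HEK293T; 8 h compound exposure, then formaldehyde fixation and Draq5 staining. Gain in nuclear/cytoplasmic fluorescence intensity versus DMSO vehicle, read on laser scanning cytometer.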

[8] = target: human Peroxisome Proliferator-activated Receptor alpha (PPARa), PPARA (gene 5465) (UniProt Q07869); assay: NVS_NR_hPPARa: NovaScreen (NVS) Nuclear Receptor Binding Assay for human Peroxisome Proliferator-activated Receptor alpha (PPARa) (AID 2283359);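 note: activity means loss of TR-FRET signal versus DMSO baseline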
Method in brief: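 Loss of TR-FRET binding signal relative to DMSO was measured 1 h after chemical addition to extracted receptor protein. Chemicals were first tested in duplicate at 25 uM, and actives were followed up in concentration series.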

[9] = target: human Thyroid Receptor Alpha (TRa), THRA (gene 7067) (UniProt P10827); assay: NVS_NR_hTRa_Antagonist: NovaScreen (NVS) Nuclear Receptor Binding Assay for human Thyroid Receptor Alpha Antagonism (TRa) (AID 2283362)
Method in brief: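 Cell-free AlphaLISA chemiluminescent binding read 1 h after dosing, antagonist mode; signal loss versus DMSO baseline. Primary screen in duplicate at 25 uM, then concentration series for actives.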

[10] = target: Androgen Receptor/SRC-1 Co-activator, AR (gene 367) (UniProt P10275); assay: OT_AR_ARSRC1_0960: Odyssey Thera (OT) 16-hour HEK293T Protein-Complementation Assay for Androgen Receptor/SRC-1 Co-activator (AID 2283353);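 note: actives raise the signal above DMSO so potency reflects increased AR and SRC-1 complex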
Method in brief: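 Endpoint is gain-of-signal N/C fluorescence ratio in the 488 nm channel versus DMSO, from at least 400 cells per image, measured 16 h post-dosing. Cells: HEK293T stably carrying split-Venus AR/SRC-1 complementation constructs.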

[11] = target: Androgen Receptor/SRC-1 Co-activator, AR (gene 367) (UniProt P10275); assay: OT_AR_ARSRC1_0480: Odyssey Thera (OT) 8-hour HEK293T Protein-Complementation Assay for Androgen Receptor/SRC-1 Co-activator (AID 2283354);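 note: hits raise the complementation signal above DMSO so AC50 marks enhancers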
Method in brief: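 Reconstituted split-Venus YFP signal from AR–SRC-1 interaction, read by imaging 8 h post-dose in stable HEK293T lines. The 488 nm nucleus-to-cytoplasm ratio (≥400 cells/image) was fitted upward against DMSO.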

[12] = target: chimpanzee Androgen Receptor (AR), AR (gene 747460) (UniProt O97775); assay: NVS_NR_cAR: NovaScreen (NVS) Nuclear Receptor Binding Assay for chimpanzee Androgen Receptor (AR) (AID 2283346);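 note: radioligand displacement from AR measured by scintillation counting in a cell-free assay; a loss of bound radioligand signal versus DMSO counts as binding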
Method in brief: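 Cell-free competition binding with insect-cell (Sf9/Sf21) extracted chimpanzee AR; scintillation signal from lysate at 72 h. Screened in duplicate at 25 uM, then concentration-response for actives; fitting relative to DMSO.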

[13] = target: Retinoic acid receptor alpha (Homo sapiens) (UniProt P10276); assay: NVS_NR_hRAR_Antagonist: NovaScreen (NVS) Nuclear Receptor Binding Assay for human Retinoic Acid Alpha Receptor Antagonism (RAR) (AID 2283358)
Method in brief: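 RARalpha antagonism was read by TR-FRET as loss of binding signal versus DMSO, 2 h after chemical addition, in a biochemical format. Single-concentration duplicates (25 uM) were run first, and actives were retested in concentration series.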

[14] = target: human Constitutive Androstane Receptor (CAR), NR1I3 (gene 9970) (UniProt Q14994); assay: NVS_NR_hCAR_Antagonist: NovaScreen (NVS) Nuclear Receptor Binding Assay for human Constitutive Androstane Receptor Antagonism (CAR) (AID 2283344)
Method in brief: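 Single 25 uM duplicate primary screen, with concentration-series follow-up on actives. Cell-free binding format run in antagonist mode, TR-FRET signal taken 1 h post-dose; activity is signal loss relative to DMSO.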

[15] = target: rat Mineralocorticoid Receptor (MR), Nr3c2 (gene 25672) (UniProt P22199); assay: NVS_NR_rMR: NovaScreen (NVS) Nuclear Receptor Binding Assay for rat Mineralocorticoid Receptor (MR) (AID 2283355)
Method in brief: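 Primary HTS ran in duplicate at a single 25 uM concentration, with concentration-series follow-up for actives. Receptor source: adrenalectomized rat brain supernatant, cell-free. Radioligand displacement read by scintillation at 24 h, relative to DMSO baseline.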

Chain of Estrogen receptor beta (Homo sapiens) (Q92731 whole entry, looked up, the tested form may be a part): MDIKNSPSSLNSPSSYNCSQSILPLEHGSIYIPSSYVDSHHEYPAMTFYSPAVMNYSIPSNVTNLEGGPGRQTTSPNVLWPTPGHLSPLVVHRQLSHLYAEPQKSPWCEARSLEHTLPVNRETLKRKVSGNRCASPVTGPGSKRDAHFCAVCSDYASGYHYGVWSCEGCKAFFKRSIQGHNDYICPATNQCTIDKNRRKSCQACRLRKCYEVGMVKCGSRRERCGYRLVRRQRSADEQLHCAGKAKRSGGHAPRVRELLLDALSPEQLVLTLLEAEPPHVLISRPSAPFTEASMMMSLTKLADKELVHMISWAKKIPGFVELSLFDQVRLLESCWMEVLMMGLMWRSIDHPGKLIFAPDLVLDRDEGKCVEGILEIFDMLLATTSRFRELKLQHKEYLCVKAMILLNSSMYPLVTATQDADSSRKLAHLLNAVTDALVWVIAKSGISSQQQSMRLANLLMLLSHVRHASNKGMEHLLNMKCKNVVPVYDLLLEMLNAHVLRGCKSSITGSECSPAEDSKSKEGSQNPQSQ
Chain of human Peroxisome Proliferator-activated Receptor alpha (PPARa), PPARA (gene 5465) (Q07869 whole entry, looked up): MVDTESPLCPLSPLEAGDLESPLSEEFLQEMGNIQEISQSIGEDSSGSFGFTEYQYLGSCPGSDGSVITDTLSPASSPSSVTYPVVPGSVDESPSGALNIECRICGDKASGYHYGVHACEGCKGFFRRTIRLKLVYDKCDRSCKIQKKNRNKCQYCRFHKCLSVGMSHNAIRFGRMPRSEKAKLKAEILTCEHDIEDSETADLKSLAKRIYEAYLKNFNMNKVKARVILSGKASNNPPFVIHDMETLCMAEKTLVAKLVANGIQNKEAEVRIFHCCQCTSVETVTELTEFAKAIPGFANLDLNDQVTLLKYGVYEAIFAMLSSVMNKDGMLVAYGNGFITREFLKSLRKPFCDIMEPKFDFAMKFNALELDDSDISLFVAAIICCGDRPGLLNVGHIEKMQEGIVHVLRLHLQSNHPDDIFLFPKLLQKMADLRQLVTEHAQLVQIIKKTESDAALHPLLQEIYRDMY
Chain of chimpanzee Androgen Receptor (AR), AR (gene 747460) (O97775 whole entry, looked up): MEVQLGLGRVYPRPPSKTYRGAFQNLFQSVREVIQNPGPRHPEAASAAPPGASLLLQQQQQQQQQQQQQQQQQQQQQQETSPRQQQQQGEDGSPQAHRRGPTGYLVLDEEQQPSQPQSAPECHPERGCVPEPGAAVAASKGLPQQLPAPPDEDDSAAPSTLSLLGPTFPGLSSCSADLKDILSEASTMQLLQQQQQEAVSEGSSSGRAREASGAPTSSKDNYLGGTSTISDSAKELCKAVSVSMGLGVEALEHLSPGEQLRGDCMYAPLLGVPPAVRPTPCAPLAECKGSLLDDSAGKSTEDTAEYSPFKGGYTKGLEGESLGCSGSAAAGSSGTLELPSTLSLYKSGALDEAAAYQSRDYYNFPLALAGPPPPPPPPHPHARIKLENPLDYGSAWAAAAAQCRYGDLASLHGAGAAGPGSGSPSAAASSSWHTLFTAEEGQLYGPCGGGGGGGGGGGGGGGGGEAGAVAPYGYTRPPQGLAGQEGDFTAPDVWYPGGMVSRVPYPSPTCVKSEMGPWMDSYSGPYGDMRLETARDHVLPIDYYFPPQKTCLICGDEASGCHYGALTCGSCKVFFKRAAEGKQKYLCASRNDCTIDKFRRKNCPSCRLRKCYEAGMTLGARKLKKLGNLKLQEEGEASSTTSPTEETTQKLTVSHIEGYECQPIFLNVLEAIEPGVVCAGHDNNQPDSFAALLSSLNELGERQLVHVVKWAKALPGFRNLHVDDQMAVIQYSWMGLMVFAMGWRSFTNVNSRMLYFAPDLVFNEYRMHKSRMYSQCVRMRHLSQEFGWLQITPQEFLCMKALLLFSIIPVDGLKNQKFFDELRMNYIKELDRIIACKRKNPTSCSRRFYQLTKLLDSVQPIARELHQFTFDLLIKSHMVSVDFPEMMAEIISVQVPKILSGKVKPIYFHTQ
Chain of bovine Estrogen Receptor (ER), ESR1 (gene 407238) (P49884 whole entry, looked up): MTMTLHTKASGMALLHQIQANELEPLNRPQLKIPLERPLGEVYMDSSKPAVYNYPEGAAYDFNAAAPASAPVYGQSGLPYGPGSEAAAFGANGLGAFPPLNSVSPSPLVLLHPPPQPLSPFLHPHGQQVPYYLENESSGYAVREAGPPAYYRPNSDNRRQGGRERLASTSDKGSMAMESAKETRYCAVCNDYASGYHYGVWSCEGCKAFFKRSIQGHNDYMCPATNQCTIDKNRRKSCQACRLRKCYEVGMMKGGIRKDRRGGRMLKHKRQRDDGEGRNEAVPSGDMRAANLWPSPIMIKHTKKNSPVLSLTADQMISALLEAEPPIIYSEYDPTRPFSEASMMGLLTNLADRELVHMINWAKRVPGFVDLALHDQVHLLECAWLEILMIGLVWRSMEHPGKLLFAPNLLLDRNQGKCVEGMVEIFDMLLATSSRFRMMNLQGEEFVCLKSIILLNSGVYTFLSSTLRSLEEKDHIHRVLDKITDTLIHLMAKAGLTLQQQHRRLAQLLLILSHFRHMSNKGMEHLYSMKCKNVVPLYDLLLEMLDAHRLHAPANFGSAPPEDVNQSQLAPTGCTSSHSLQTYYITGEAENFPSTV
Chain of Androgen Receptor/SRC-1 Co-activator, AR (gene 367) (P10275 whole entry, looked up): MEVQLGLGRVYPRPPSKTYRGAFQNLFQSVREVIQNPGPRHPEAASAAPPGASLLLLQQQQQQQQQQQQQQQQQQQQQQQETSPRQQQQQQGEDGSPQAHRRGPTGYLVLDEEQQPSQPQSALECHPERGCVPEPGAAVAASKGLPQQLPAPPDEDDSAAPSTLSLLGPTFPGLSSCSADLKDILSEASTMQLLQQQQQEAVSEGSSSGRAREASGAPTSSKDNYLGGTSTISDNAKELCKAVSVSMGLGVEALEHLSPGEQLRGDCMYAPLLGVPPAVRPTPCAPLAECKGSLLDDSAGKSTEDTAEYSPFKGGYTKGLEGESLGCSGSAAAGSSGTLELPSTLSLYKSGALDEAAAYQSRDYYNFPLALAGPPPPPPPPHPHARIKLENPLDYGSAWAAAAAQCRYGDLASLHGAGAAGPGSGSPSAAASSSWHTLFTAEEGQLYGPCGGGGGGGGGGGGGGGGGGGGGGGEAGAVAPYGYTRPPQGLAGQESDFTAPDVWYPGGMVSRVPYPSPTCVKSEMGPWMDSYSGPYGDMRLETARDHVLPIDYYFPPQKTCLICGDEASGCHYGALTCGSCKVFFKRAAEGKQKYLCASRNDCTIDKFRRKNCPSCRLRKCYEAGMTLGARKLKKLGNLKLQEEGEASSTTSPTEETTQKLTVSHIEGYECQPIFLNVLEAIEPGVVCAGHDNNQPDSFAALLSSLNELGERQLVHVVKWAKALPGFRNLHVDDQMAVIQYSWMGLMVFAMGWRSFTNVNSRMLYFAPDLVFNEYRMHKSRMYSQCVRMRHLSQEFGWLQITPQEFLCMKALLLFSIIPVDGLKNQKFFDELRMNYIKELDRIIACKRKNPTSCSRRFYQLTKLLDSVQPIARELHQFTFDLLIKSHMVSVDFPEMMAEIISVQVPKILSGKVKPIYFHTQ
Chain of Estrogen receptor (Homo sapiens) (P03372 whole entry, looked up, the tested form may be a part): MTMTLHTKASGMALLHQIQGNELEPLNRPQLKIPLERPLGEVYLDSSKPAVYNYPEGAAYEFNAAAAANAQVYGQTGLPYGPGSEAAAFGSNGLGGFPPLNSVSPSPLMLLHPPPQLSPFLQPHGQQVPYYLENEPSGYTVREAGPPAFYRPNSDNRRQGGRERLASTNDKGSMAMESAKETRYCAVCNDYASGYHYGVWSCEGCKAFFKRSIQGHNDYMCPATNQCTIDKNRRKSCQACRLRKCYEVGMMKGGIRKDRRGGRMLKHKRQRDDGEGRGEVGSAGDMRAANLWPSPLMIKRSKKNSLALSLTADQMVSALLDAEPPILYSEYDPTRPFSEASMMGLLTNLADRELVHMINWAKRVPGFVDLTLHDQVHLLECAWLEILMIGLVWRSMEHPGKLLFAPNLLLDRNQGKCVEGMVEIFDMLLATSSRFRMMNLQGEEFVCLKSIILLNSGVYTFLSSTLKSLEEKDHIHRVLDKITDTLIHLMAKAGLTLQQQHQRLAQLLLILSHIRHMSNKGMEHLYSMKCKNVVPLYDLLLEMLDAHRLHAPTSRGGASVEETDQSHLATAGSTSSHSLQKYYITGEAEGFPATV
Chain of human Thyroid Receptor Alpha (TRa), THRA (gene 7067) (P10827 whole entry, looked up): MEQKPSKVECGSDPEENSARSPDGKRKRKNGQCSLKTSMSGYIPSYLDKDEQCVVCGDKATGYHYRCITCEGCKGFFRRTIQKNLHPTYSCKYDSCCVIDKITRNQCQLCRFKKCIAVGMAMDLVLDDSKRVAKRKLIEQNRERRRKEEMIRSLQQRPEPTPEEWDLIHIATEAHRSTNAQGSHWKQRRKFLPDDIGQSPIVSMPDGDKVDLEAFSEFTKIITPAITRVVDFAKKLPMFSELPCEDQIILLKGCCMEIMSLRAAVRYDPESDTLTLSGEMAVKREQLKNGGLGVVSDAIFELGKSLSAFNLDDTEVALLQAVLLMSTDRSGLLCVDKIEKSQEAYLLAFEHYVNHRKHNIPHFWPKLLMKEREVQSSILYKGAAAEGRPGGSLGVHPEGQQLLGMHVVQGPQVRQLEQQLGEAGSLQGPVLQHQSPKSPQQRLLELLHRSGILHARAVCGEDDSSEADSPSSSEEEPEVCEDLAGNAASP
Chain of Retinoic acid receptor alpha (Homo sapiens) (P10276 whole entry, looked up): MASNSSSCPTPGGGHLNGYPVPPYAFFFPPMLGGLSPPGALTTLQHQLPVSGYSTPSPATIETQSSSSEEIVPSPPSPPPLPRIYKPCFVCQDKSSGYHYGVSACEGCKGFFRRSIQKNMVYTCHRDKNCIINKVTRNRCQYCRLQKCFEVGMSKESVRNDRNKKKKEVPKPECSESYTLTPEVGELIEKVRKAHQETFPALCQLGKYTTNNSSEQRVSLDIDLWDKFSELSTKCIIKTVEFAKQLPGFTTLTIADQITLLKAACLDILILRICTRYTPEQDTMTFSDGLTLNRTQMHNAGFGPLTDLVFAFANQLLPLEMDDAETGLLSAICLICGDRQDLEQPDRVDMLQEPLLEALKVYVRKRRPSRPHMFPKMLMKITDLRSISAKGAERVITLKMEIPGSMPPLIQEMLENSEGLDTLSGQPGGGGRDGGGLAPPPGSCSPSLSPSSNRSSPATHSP

For `CC(C)(c1ccccc1)c1ccc(O)c(C(C)(C)c2ccccc2)c1`, which outcome [1] is on record?
Its outcome is “inactive”.

And the outcome [2]?
Its outcome is “inactive”.

And the outcome [3]?
The outcome was “inactive”.

What about the outcome [4] of the same compound?
The outcome was “inactive”.

What about the outcome [5] of the same compound?
The outcome was “inactive”.

And the AC50 [6]?
The AC50 was 12 µM (active).

And the AC50 [7]?
The AC50 was 2.61 µM (active).

And the outcome [8]?
Its outcome is “inactive”.

And the outcome [9]?
The outcome was “inactive”.

Which results are given for `COP(=O)(OC)O/C(=C\Cl)c1cc(Cl)c(Cl)cc1Cl`?
outcome [1]: inactive; outcome [2]: inactive; outcome [4]: inactive; AC50 [10]: 67.5 µM (active); outcome [11]: inactive; outcome [8]: inactive

With `CCOP(=S)(OCC)SCSP(=S)(OCC)OCC` as the compound, how does the outcome [1] read?
The outcome was “inactive”.

And the outcome [2]?
The outcome was “inactive”.

What about the outcome [3] of the same compound?
Its outcome is “inactive”.

And the AC50 [4]?
Its AC50 is 6.96 µM (active).

What about the AC50 [5] of the same compound?
Its AC50 is 10.7 µM (active).

And the AC50 [6]?
The AC50 was 9.13 µM (active).

And the AC50 [7]?
Its AC50 is 14.7 µM (active).

Which results are given for `COC(=O)c1sccc1S(=O)(=O)NC(=O)Nc1nc(C)nc(OC)n1`?
outcome [1]: inactive; outcome [2]: inactive; outcome [4]: inactive; outcome [5]: inactive; outcome [6]: inactive; outcome [7]: inactive

With `O=C(Cc1ccccc1)c1ccccc1` as the compound, how does the outcome [1] read?
The outcome was “inactive”.

And the outcome [2]?
The outcome was “inactive”.

What about the outcome [3] of the same compound?
Its outcome is “inactive”.

What about the outcome [4] of the same compound?
Its outcome is “inactive”.

Which AC50 [1] does the source give for `Clc1ccc(COC(Cn2ccnc2)c2ccc(Cl)cc2Cl)cc1` (stereo not drawn) here?
The AC50 was 0.7 µM (active).

What about the AC50 [12] of the same compound?
Its AC50 is 9.28 µM (active).

And the outcome [3]?
The outcome was “inactive”.

And the outcome [4]?
The outcome was “inactive”.

What about the AC50 [6] of the same compound?
Its AC50 is 11.8 µM (active).

What about the outcome [7] of the same compound?
Its outcome is “inactive”.

What about the AC50 [13] of the same compound?
The AC50 was 16.2 µM (active).

And the AC50 [8]?
Its AC50 is 39.8 µM (active).

And the outcome [9]?
Its outcome is “inactive”.

For `Cc1ccccc1N`, which outcome [14] is on record?
Its outcome is “inactive”.

With `C=CC(=O)OCCCCCC(C)C` as the compound, how does the outcome [1] read?
Its outcome is “inactive”.

What about the outcome [2] of the same compound?
Its outcome is “inactive”.

What about the outcome [4] of the same compound?
The outcome was “inactive”.

And the outcome [5]?
Its outcome is “inactive”.

And the outcome [10]?
Its outcome is “inactive”.

What about the outcome [11] of the same compound?
Its outcome is “inactive”.

And the outcome [6]?
The outcome was “inactive”.

What about the outcome [7] of the same compound?
The outcome was “inactive”.

For `C(=NC1CCCCC1)=NC1CCCCC1`, which outcome [1] is on record?
Its outcome is “inactive”.

How did the outcome [1] turn out when `CCOC(=O)/C=C(C)/C=C/C[C@@H](C)CCCC(C)C` was run?
The outcome was “inactive”.

And the outcome [2]?
The outcome was “inactive”.

`CCOP(=S)(OCC)Oc1nc(Cl)c(Cl)cc1Cl` was tested. Which outcome [1] did it give?
Its outcome is “inactive”.

And the AC50 [3]?
Its AC50 is 70.6 µM (active).

What about the AC50 [4] of the same compound?
The AC50 was 71.3 µM (active).

And the AC50 [5]?
The AC50 was 50 µM (active).

And the AC50 [11]?
The AC50 was 78.9 µM (active).

And the AC50 [6]?
The AC50 was 61.5 µM (active).

What about the AC50 [7] of the same compound?
The AC50 was 58.9 µM (active).

For `CCCCCCCCCCCCCCCC[n+]1ccccc1`, which outcome [1] is on record?
Its outcome is “inactive”.

With `CC(C)OC(=O)Nc1ccccc1` as the compound, how does the outcome [1] read?
Its outcome is “inactive”.

What about the outcome [4] of the same compound?
Its outcome is “inactive”.

Which outcome [1] does the source give for `O=C(OC1CCCCC1)c1ccccc1C(=O)OC1CCCCC1` here?
Its outcome is “inactive”.

What about the outcome [12] of the same compound?
The outcome was “inactive”.

What about the outcome [2] of the same compound?
Its outcome is “inactive”.

What about the AC50 [4] of the same compound?
Its AC50 is 35 µM (active).

What about the outcome [15] of the same compound?
The outcome was “inactive”.

`CC(C)(c1ccc(OCC2CO2)cc1)c1ccc(OCC2CO2)cc1` (stereo not drawn) was tested. Which outcome [1] did it give?
The outcome was “inactive”.

What about the outcome [12] of the same compound?
The outcome was “inactive”.

What about the AC50 [2] of the same compound?
The AC50 was 14.2 µM (active).

What about the outcome [3] of the same compound?
The outcome was “inactive”.

And the outcome [4]?
Its outcome is “inactive”.

What about the outcome [5] of the same compound?
The outcome was “inactive”.

And the AC50 [10]?
Its AC50 is 79.1 µM (active).

What about the outcome [11] of the same compound?
Its outcome is “inactive”.

And the outcome [7]?
Its outcome is “inactive”.

What about the outcome [13] of the same compound?
The outcome was “inactive”.

Reference: PubChem BioAssay (EPA / NIEHS)
